The values that follow come from PubChem BioAssay (NCATS).

Assay [1] has as its target Cytochrome P450 1A2 (Homo sapiens) (UniProt P05177). Kind of assay: p450-cyp1a2 (AID 410; calls by dose curve; also: potency is read from the fitted curve at half-maximal effect). A digest of the protocol: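 Read-out is luminescence from luciferin produced by CYP1A2 demethylation of Luciferin-ME (100uM, at Km). Detection reagent stopped the 60 min NADPH-dependent reaction; signals were normalized to 57 uM furafylline.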
Assay [2] concerns the target Mitogen-activated protein kinase 10 (Mus musculus) (UniProt Q61831). The assay is described as follows: JNK3 AlphaScreen Assay (AID 530; active = well fitted curve in either direction with a large enough effect, not every such curve was filed as active;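 also: kinase came from lysate of stimulated human HepG2 cells; signal reports phosphorylation of biotinylated GST-cJun 1-79 at Ser73 with 10 µM ATP; series mostly up to about 57 µM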). In a few lines:
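Kinase buffer: 20 mM Tris-HCl pH 7.6, 10 mM MgCl2, 1 mM DTT, 0.1 mM Na3VO4, 0.01% Tween-20; ATP 10 uM. Substrate biotin-GST-cJun(1-79), enzyme from activated HepG2 lysates. Detection by Ser73 phospho-antibody AlphaScreen.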
For orientation: Alpha assays give light when donor and acceptor beads are brought close together.

The target of assay [3] is Cytochrome P450 2C9 (Homo sapiens) (UniProt P11712). The assay is described as follows: qHTS Assay for Inhibitors and Substrates of Cytochrome P450 2C9 (AID 883). Also: potency is read from the fitted curve at half-maximal effect; nearly all actives have a fitted effect of over 60% in size. In a few lines:
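Luminescent read-out of deoxyluciferin hydroxylation, normalized to 57uM sulphaphenazole (AC100). Reaction: 10nM enzyme, 100uM Luciferin-H (equal to KM), 25mM KPO4, 10 min compound preincubation, then 60 min with NADPH regeneration, both at 37C.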
A general note: qHTS replaces the single test concentration by a dilution series.

Assay [4] has as its target Cytochrome P450 3A4 (Homo sapiens) (UniProt P08684). Kind of assay: qHTS Assay for Inhibitors and Substrates of Cytochrome P450 3A4 (AID 884). Also: potency is read from the fitted curve at half-maximal effect; nearly all actives have a fitted effect of over 50% in size. A digest of the protocol:
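Luminescent readout of luciferin produced by CYP3A4 (20 nM) dealkylation of Luciferin-PPXE, 25 uM (its KM). NADPH-driven reaction ran 60 min at RT after 10 min compound preincubation; data scaled to 57 uM ketoconazole as 100% inhibition.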

The target is the same in assay [5]. The assay is described as follows: qHTS Assay for Activators of Cytochrome P450 3A4 (AID 885). Also: nearly all actives have a fitted effect of over 65% in size. In a few lines:
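CYP3A4 activity: Luciferin-PPXE O-dealkylation, 25uM substrate, 200mM KPO4, RT throughout. Read-out is luciferase luminescence; higher values reflect activation.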

For assay [6], the target named is Cytochrome P450 2C19 (Homo sapiens) (UniProt P33261). The assay is described as follows: qHTS Assay for Inhibitors and Substrates of Cytochrome P450 2C19 (AID 899). Also: potency is read from the fitted curve at half-maximal effect; nearly all actives have a fitted effect of over 60% in size. In a few lines:
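Luminescence readout of luciferin formed from 10uM Luciferin-H EGE (KM level) by 5 nM CYP2C19 in 50mM KPO4. 60 min NADPH-driven reaction at 37C after 10 min compound preincubation; data scaled to 57uM ketoconazole inhibition.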

For assay [7], the target named is Cytochrome P450 2D6 (Homo sapiens) (UniProt P10635). Kind of assay: qHTS Assay for Inhibitors and Substrates of Cytochrome P450 2D6 (AID 891). Also: potency is read from the fitted curve at half-maximal effect; nearly all actives have a fitted effect of over 60% in size. A digest of the protocol:
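Luminescent read-out of luciferin formed by 5 nM human CYP2D6 demethylating 30 uM Luciferin-ME EGE (Km level) over 60 min at room temperature after NADPH regeneration addition. Data normalized to full inhibition by 1.43 uM quinidine.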

The structures appear in SMILES notation. Records with an inconclusive call do not appear. Active and inactive are the calls of the source. Unless noted, calls follow the shape of the dose curve; as a rule, active = well fitted curve in the direction sought with a large enough effect; inconclusive = small, poorly fitted or top-dose-only effect, or another doubt; inactive = no such curve, though single readings can be large; an effect the other way counts as inactive or inconclusive.

Sequence of Cytochrome P450 2D6 (Homo sapiens) (P10635 whole entry, looked up): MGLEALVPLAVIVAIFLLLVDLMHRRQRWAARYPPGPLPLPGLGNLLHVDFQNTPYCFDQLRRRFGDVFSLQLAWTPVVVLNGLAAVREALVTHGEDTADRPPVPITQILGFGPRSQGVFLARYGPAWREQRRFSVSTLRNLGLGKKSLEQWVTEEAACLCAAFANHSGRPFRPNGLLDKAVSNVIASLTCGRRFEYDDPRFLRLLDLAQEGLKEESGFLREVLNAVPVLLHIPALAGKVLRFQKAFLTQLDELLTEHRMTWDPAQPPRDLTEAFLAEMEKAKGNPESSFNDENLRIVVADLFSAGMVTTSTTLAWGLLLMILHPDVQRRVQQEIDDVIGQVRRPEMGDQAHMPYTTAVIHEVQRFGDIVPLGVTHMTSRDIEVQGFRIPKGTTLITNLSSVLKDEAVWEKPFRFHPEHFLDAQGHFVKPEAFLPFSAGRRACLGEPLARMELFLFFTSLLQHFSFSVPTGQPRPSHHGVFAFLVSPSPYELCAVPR
Sequence of Cytochrome P450 1A2 (Homo sapiens) (P05177 whole entry, looked up): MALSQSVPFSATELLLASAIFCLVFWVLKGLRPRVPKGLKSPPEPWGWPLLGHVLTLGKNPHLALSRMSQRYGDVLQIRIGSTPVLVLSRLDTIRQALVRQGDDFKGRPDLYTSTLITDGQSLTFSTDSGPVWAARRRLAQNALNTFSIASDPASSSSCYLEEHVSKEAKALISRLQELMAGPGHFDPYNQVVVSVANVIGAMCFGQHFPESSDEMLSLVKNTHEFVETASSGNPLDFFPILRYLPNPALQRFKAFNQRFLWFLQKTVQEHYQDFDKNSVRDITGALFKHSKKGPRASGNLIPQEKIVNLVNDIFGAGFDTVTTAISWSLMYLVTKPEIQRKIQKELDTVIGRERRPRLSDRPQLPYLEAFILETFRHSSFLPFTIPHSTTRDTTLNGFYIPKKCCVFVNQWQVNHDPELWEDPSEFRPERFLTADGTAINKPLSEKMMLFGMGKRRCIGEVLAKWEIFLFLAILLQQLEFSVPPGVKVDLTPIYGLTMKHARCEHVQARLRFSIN
Sequence of Cytochrome P450 2C19 (Homo sapiens) (P33261 whole entry, looked up): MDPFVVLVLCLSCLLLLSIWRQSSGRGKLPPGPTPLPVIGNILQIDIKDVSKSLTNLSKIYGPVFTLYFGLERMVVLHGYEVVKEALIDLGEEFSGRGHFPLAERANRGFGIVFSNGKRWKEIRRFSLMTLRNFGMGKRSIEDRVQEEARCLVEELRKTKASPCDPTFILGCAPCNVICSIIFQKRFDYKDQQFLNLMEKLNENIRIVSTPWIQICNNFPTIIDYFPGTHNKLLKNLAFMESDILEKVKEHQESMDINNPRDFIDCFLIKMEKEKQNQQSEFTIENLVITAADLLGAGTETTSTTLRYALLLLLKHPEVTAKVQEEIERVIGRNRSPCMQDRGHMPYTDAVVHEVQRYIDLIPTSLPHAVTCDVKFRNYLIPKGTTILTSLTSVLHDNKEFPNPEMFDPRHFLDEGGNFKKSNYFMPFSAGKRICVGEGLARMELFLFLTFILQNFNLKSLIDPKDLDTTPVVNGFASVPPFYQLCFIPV
Sequence of Cytochrome P450 2C9 (Homo sapiens) (P11712 whole entry, looked up): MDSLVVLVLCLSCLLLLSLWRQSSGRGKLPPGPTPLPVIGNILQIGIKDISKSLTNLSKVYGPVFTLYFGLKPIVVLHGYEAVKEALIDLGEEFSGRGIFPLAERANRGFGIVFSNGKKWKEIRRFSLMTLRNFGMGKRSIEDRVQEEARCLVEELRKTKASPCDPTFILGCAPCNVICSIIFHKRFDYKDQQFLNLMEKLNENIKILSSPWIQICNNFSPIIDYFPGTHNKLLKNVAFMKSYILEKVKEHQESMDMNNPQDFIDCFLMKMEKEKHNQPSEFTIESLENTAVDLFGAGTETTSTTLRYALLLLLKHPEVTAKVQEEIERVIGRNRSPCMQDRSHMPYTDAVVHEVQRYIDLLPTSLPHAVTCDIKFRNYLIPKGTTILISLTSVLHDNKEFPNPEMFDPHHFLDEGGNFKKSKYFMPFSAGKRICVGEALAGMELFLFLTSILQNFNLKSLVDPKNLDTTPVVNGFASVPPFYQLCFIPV
Sequence of Cytochrome P450 3A4 (Homo sapiens) (P08684 whole entry, looked up): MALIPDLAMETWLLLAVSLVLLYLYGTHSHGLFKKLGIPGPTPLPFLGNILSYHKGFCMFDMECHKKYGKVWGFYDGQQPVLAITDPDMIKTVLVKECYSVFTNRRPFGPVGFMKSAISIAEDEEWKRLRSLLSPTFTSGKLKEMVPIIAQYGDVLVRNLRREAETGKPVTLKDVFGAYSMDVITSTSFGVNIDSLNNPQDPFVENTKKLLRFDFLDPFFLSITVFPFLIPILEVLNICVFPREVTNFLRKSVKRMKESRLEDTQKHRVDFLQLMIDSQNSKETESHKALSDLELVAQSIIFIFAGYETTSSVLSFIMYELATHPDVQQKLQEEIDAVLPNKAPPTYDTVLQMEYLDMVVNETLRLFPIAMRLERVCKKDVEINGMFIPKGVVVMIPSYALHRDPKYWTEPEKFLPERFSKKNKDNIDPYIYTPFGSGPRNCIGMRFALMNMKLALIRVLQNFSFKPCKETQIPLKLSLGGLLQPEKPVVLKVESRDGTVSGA

Take `CCC/C=C(\CCC)C(NC(=O)c1cccs1)c1ccc(C(=O)OC)cc1` (stereo unspecified): the Potency in assay [1] is 5.01 µM (active); in assay [3], 2 µM (active); in assay [4], 1.26 µM (active); in assay [6], 794 nM (active). Besides, the Potency result in assay [2] and in assay [5] was “inactive” throughout.
As for `CCCC[C@@H]1C[C@H]1C(NC(=O)Cc1ccccc1)c1ccc(Cl)cc1` (stereo partly specified), the figures for the Potency in assay [1], in assay [4] and in assay [6] were 2.51 µM (active), 2.51 µM (active) and 50.1 nM (active), respectively. Further, the Potency entry in assay [2] and in assay [5] was “inactive” throughout.
As to `CCC/C=C(\CCC)C(NC(=O)c1ccccc1)c1ccccc1` (stereo unspecified), the Potency in assay [1] was 10 µM (active). For the same compound, the Potency entry in assay [2] and in assay [5] was “inactive” each time.
For the compound `COC(=O)[C@H](C)[C@@H]1C[C@@]1(C)[C@@H](NC(=O)OCc1ccccc1)c1ccccc1`, the Potency was 15.8 µM (active) in assay [1], 5.01 µM (active) in assay [3] and 316 nM (active) in assay [6]. Besides, the Potency entry in assay [2] and in assay [5] was “inactive” in each case.
Take `COC(=O)[C@@]1(Cc2ccc(F)cc2)[C@H]2c3cc(C(=O)N(C)C)n(Cc4ccc(C)c(F)c4F)c3C[C@H]2CN1C(=O)c1ccccc1`: the Potency result in assay [1], in assay [2] and in assay [5] was “inactive” throughout. In addition, the Potency in assay [4] is 0.794 µM (active).
For the compound `CCc1cccc2nc3c(c([Si](C)(C)C)c12)Cn1c-3cccc1=O`, the Potency in assay [1] is 2.51 µM (active). The Potency entry in assay [2] and in assay [5] was “inactive” in each case.
With `COC(=O)c1ccc(C23CC2(C(NP(=O)(c2ccccc2)c2ccccc2)c2ccccc2)C3)cc1` (stereo unspecified), the Potency in assay [1] was 15.8 µM (active); in assay [4], 3.16 µM (active). Moreover, the Potency entry in assay [2] and in assay [5] was “inactive” throughout.
As for `COC(=O)[C@@]1(Cc2ccc(F)cc2)[C@@H]2C(=CC(=O)[C@H]2CC(=O)C(=O)N(C)C)CN1C(=O)c1ccccc1`, the Potency result in assay [1], in assay [2] and in assay [5] was “inactive” in each case.
For `COC(=O)[C@@]1(Cc2ccc(F)cc2)[C@H]2c3cc(C(=O)N(C)C)n(Cc4ccc(C)o4)c3C[C@H]2CN1C(=O)c1ccccc1`, the Potency result in assay [1], in assay [2] and in assay [5] was “inactive” throughout. For the same compound, the Potency in assay [4] was 2.51 µM (active).
On to `CCCC[C@@H]1C[C@H]1C(NC(=O)c1ccccc1)c1ccccc1C(F)(F)F` (stereo partly specified), for which the Potency is 10 µM (active) in assay [1], 1.26 µM (active) in assay [3] and 501 nM (active) in assay [6]. For the same compound, the Potency entry in assay [2] and in assay [5] was “inactive” throughout.
As for `COC(=O)[C@@]1(Cc2ccc(OC)cc2)[C@@H]2C(=CC(=O)[C@H]2CC(=O)C(=O)N2CCCC2)CN1C(=O)c1ccccc1`, the Potency result in assay [1], in assay [2] and in assay [5] was “inactive” each time.
Turning to `CC(C)c1cccc2nc3c(c(C(C)(C)C)c12)Cn1c-3cccc1=O`, the Potency in assay [1] was 12.6 µM (active). Further, the Potency result in assay [2] and in assay [5] was “inactive” each time.
Regarding `COC(=O)[C@@]1(Cc2ccc(OC)cc2)[C@@H]2C(=CC(=O)[C@H]2CC(=O)C(=O)N(C)C)CN1C(=O)c1ccccc1`, the Potency entry in assay [1], in assay [2] and in assay [5] was “inactive” in each case.
`S=C(Nc1ccccc1)Nc1ccccc1C#Cc1ccccc1`: the Potency in assay [1] is 0.501 µM (active); in assay [3] it was 3.98 µM (active); in assay [6] it was 3160 nM (active). For the same compound, the Potency result in assay [2] and in assay [5] was “inactive” throughout.
Regarding `CCCC[C@H]1C[C@@H]1[C@@H]1N(P(=O)(c2ccccc2)c2ccccc2)[C@](CO)(c2ccccc2)CC12CC2`, the Potency entry in assay [1], in assay [2] and in assay [5] was “inactive” throughout. For the same compound, the Potency in assay [4] is 2 µM (active); in assay [7], 2.51 µM (active).
As for `COC(=O)[C@@]1(Cc2ccc(OC)cc2)[C@@H]2[C@@H](CC(=O)[C@H]2CC(=O)C(=O)N2CCCC2)CN1C(=O)c1ccccc1`, the Potency entry in assay [1], in assay [2] and in assay [5] was “inactive” throughout. For the same compound, in assay [4], the Potency was 0.794 µM (active).
As to `CCC/C=C(\CCC)C(NS(=O)(=O)CC12CCC(CC1=O)C2(C)C)c1ccc(C(=O)OC)cc1` (stereo unspecified), the Potency entry in assay [1], in assay [2] and in assay [5] was “inactive” each time. Also, the values for the Potency in assay [4] and in assay [7] were 3.98 µM (active) and 5.01 µM (active), respectively.
For the compound `COc1cc2nc3c(c([Si](C)(C)C(C)(C)C)c2cc1OC)Cn1c-3cccc1=O`, the Potency in assay [1] is 5.01 µM (active); in assay [4] it was 3.98 µM (active). Moreover, the Potency entry in assay [2] and in assay [5] was “inactive” in each case.
Regarding `CC(C)c1cccc2nc3c(c([Si](C)(C)C(C)(C)C)c12)Cn1c-3cccc1=O`, the Potency in assay [1] was 25.1 µM (active). For the same compound, the Potency result in assay [2] and in assay [5] was “inactive” throughout.
For the compound `CCC/C=C(\CCC)C(NC(=O)c1cccs1)c1ccc(C(F)(F)F)cc1` (stereo unspecified), the figures for the Potency in assay [1], in assay [4] and in assay [6] were 3.16 µM (active), 2.51 µM (active) and 316 nM (active), respectively. Besides, the Potency entry in assay [2] and in assay [5] was “inactive” in each case.
Regarding `CCCC[C@@H]1C[C@H]1C(NC(=O)Cc1ccccc1)c1ccc(-c2ccccc2)cc1` (stereo partly specified), the Potency entry in assay [1], in assay [2] and in assay [5] was “inactive” throughout.
As to `COc1ccc2nc3c(c([Si](C)(C)C(C)(C)C)c2c1)Cn1c-3cccc1=O`, the Potency is 0.794 µM (active) in assay [1], 1.58 µM (active) in assay [4], 2 µM (active) in assay [7] and 2000 nM (active) in assay [6]. Besides, the Potency entry in assay [2] and in assay [5] was “inactive” in each case.
